Bioassay records: PubChem BioAssay, The Scripps Research Institute Molecular Screening Center
DAX1 inh-1: inhibitors of DAX1 repression of SF-1 activated StAR promoter | HEK293T StAR-luciferase reporter, SF-1/DAX-1 repression relief | AID 652010 | inhibition, % at 6.8 µM | 370,000 tested, 1.1% active;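 active = inhibition above the mean over all tested compounds plus 3 SD, cut at about 3.6% in these data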;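 also: 0% = DAX-1 cells with DMSO and 100% = cells lacking DAX-1 with DMSO; higher inhibition means more luminescence from relief of DAX-1 repression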
DAX1 inh-2: NR0B1 (DAX1) inhibition; P51843; HEK293 Gal4-DAX1 luciferase reporter, luminescence; inhibition, % at 6.75 µM; 340,000 tested, 0.99% active; AID 504766;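 active = inhibition above the mean over all tested compounds plus 3 SD, cut at about 4.2% in these data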;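 also: 0% = DAX1-transfected cells with DMSO and 100% = empty-vector control cells with DMSO; inhibition shows as a rise in luminescence from relieved DAX1 repression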
Target sequence (P51843 207-470 limits assumed): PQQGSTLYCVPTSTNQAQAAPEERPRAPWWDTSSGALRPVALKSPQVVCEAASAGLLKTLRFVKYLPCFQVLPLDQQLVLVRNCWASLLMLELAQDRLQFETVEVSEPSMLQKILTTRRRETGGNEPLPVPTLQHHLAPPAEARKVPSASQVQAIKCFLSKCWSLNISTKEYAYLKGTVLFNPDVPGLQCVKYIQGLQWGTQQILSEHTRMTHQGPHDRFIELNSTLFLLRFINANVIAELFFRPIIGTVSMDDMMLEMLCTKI
ssDAF-12 act: activates DAF-12 receptor from parasite S. stercoralis; HEK293 ssDAF-12/GRIP1 lit1-tk-luc reporter, luminescence; % of 3 µM dafachronic acid response; activation, % at 6.8 µM; 370,000 tested, 1% active; AID 652126;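 active = activation above the mean over all tested compounds plus 3 SD, cut at about 0.9% in these data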;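 also: 0% = DMSO-only wells and 100% = 3 µM delta7-dafachronic acid wells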
hcDAF12 agonist: activates DAF-12 receptor from parasite H. contortus | 370,000 tested, 1.4% active | HEK293 hcDAF-12 lit1-tk-luc reporter, luminescence; 0% DMSO, 100% Δ7-dafachronic acid | activation, % at 6.8 µM | AID 652067;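 active = activation above the mean of all tested compounds plus 3 SD, cut at about 5.5% in these data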;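 also: 100% = response to 3 µM Δ7-dafachronic acid high control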
hgDAF12 agonist: activates the H. glycines DAF-12 receptor ligand-binding domain; HEK293 GAL4-hgDAF12 UAS-luciferase reporter, agonist luminescence; normalized to butyrate control; activation, % at 6.8 µM; 370,000 tested, 1.8% active; AID 687014;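 active = activation above a cutoff set at the mean of all screened compounds plus 3 SD, cut at about 10% in these data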;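 also: 0% = DMSO wells and 100% = sodium butyrate wells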
GAA850 FXN act: frataxin GAA850 promoter activation; HEK293 lucGAA850 FXN promoter luciferase reporter, 24 h; percent of 10 µM SAHA response; activation, % at 6 µM; 360,000 tested, 0.56% active;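 active = activation above the average of all compounds screened plus 3 SD, cutoff fixed separately per campaign, cut at about 7.5% in these data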;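 also: 0% = DMSO wells and 100% = 10 µM SAHA wells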
Starred values were filed as active, the others as inactive. In the library only some 4.5% were active in any assay of this set; here they are far more common.

For COc1ccc(CCNC(=O)CN2C(=O)C(=O)N(C3CCCC3)C2=O)cc1OC the results were DAX1 inh-1 1.1, DAX1 inh-2 -0.2, ssDAF-12 act 1.3*, hcDAF12 agonist -0.4, hgDAF12 agonist 1.4 and GAA850 FXN act 1.1.
Screening COc1ccccc1-c1noc(-c2ccncc2)n1 returned DAX1 inh-1 0.1, DAX1 inh-2 1.1, ssDAF-12 act -1.0, hcDAF12 agonist 0.0, hgDAF12 agonist 4.6 and GAA850 FXN act -0.5.
Screening O=C(Nc1ccc2ccccc2c1)NC1CCCCN(Cc2cccc(Cl)c2)C1=O (stereo unspecified) returned DAX1 inh-1 -0.6, ssDAF-12 act -1.3, hcDAF12 agonist -2.2 and hgDAF12 agonist 0.9.
Screening O=C1CC(Sc2ncccn2)C(=O)N1c1ccccc1C(F)(F)F (stereo unspecified) returned DAX1 inh-1 -1.0, DAX1 inh-2 -0.7, ssDAF-12 act -1.0, hcDAF12 agonist -0.3, hgDAF12 agonist -0.5 and GAA850 FXN act -0.3.
O=C(O)c1ccc(NC(=O)c2ccccc2NC(=O)c2cccc(F)c2)cc1 was read as DAX1 inh-1 -0.3, DAX1 inh-2 0.1, ssDAF-12 act -0.5, hcDAF12 agonist 0.5, hgDAF12 agonist -0.2 and GAA850 FXN act 1.8.
`O=C(COc1ccccc1)Nc1nc2cc3c(cc2s1)OCO3` gave DAX1 inh-1 3.2, DAX1 inh-2 0.3, ssDAF-12 act -0.5, hcDAF12 agonist 6.1*, hgDAF12 agonist 5.0 and GAA850 FXN act 0.3.
O=C(NC1=NCCS1)c1cc(-c2ccccc2)nn1-c1ccccc1 was read as DAX1 inh-1 -0.1, DAX1 inh-2 1.6, ssDAF-12 act -1.3, hcDAF12 agonist -1.2, hgDAF12 agonist -0.9 and GAA850 FXN act -0.5.
C[C@@H]1COc2cc(Br)ccc2S(=O)(=O)N1Cc1cn(Cc2ccc(Cl)cc2)nn1 was read as DAX1 inh-1 -0.6, ssDAF-12 act -0.5, hcDAF12 agonist 0.1 and hgDAF12 agonist 0.4.
C/C(=N\NC(=O)c1c(Br)c(C)nn1C)c1ccc(NC(=O)c2ccoc2C)cc1 was read as DAX1 inh-1 1.1, DAX1 inh-2 2.4, ssDAF-12 act -0.6, hcDAF12 agonist -0.5, hgDAF12 agonist 12.2* and GAA850 FXN act 3.4.
For COc1ccc(CC(=O)N2CCN(C(=O)c3ccc4nc(C)n(C5CCCC5)c4c3)CC2)cc1 the results were DAX1 inh-1 0.1, ssDAF-12 act -1.5, hcDAF12 agonist -1.9 and hgDAF12 agonist -0.1.
CCOc1cc(C(=O)Nc2cccnc2)cc(OCC)c1OCC was read as DAX1 inh-1 -1.0, DAX1 inh-2 1.2, ssDAF-12 act 1.2*, hcDAF12 agonist 3.7, hgDAF12 agonist 1.0 and GAA850 FXN act 0.7.
`Nc1nc(SCn2nnc3ccccc3c2=O)n[nH]1` gave DAX1 inh-1 1.4, DAX1 inh-2 6.8*, ssDAF-12 act -1.7, hcDAF12 agonist 0.8, hgDAF12 agonist -1.0 and GAA850 FXN act 1.6.
c1ccc2c(c1)-c1nc3ccccc3cc1C2N1CCCCC1 (stereo unspecified) was read as DAX1 inh-1 4.2*, DAX1 inh-2 2.5, ssDAF-12 act 1.4*, hcDAF12 agonist 3.5, hgDAF12 agonist 9.8 and GAA850 FXN act 0.8.
For CCOc1cccc(/C=N\NC(=O)c2cnccn2)c1O the results were DAX1 inh-1 -0.1, ssDAF-12 act -0.5, hcDAF12 agonist 3.2 and hgDAF12 agonist -0.2.
For CN1CCN(C(=O)OC2CC3CC2[C@H]2CCCCN2C3=O)CC1 (stereo partly specified) the results were DAX1 inh-1 -0.4, ssDAF-12 act -1.6, hcDAF12 agonist -0.8 and hgDAF12 agonist 5.5.
For O=C(NCCN1CCCC1)c1ccc2c(c1)N(Cc1cccc(Cl)c1)C(=O)c1ccccc1S2(=O)=O the results were DAX1 inh-1 1.1, DAX1 inh-2 -0.1, ssDAF-12 act -1.1, hcDAF12 agonist 6.2*, hgDAF12 agonist -0.4 and GAA850 FXN act -1.7.
`COc1ccc([C@H]2OC(=O)C[C@H]2C(=O)N2CCN(c3ccccc3C(F)(F)F)CC2)cc1OC` gave DAX1 inh-1 -0.3, ssDAF-12 act -1.3, hcDAF12 agonist -1.4 and hgDAF12 agonist 2.6.
Screening CCn1c(O)c(C2=c3ccccc3=NC2=O)c2cc(Br)ccc21 returned DAX1 inh-1 -0.2, ssDAF-12 act 1.0*, hcDAF12 agonist 4.6 and hgDAF12 agonist 2.7.
Cc1ccc(C)c(Nc2nc(-c3cccnc3)cs2)c1 was read as DAX1 inh-1 -0.5, DAX1 inh-2 0.1, ssDAF-12 act -1.6, hcDAF12 agonist 1.1, hgDAF12 agonist 6.2 and GAA850 FXN act 4.8.
Screening O=C(NC(=S)Nc1cccnc1)c1cc2ccccc2o1 returned DAX1 inh-1 1.9, DAX1 inh-2 1.5, ssDAF-12 act 0.0, hcDAF12 agonist 1.9, hgDAF12 agonist 11.4* and GAA850 FXN act 6.1.
For O=C(COC(=O)C1CC1)Nc1ccc(OC(F)F)cc1 the results were DAX1 inh-1 0.4, DAX1 inh-2 1.2, ssDAF-12 act -1.2, hcDAF12 agonist 0.5, hgDAF12 agonist 2.6 and GAA850 FXN act 1.9.
CCOC(=O)N1CCN(C(=O)CN2C(=O)c3ccccc3S2(=O)=O)CC1 was read as DAX1 inh-1 0.1, DAX1 inh-2 3.5, ssDAF-12 act -1.0, hcDAF12 agonist 1.5, hgDAF12 agonist 1.4 and GAA850 FXN act 1.5.
`O=C1C(=Cc2cccn2-c2ccccc2)C(=O)c2ccccc21` gave DAX1 inh-1 0.2, DAX1 inh-2 -1.0, ssDAF-12 act 1.0*, hcDAF12 agonist 2.2, hgDAF12 agonist 5.2 and GAA850 FXN act -1.1.
Cc1ccc(-n2nc3ccc(N)cc3n2)c(C)c1 was read as DAX1 inh-1 -0.2, DAX1 inh-2 -1.7, ssDAF-12 act -1.7, hcDAF12 agonist -6.0, hgDAF12 agonist -6.8 and GAA850 FXN act -9.4.
For CCC[C@H]1[C@@H](OC(=O)NCc2cccc(Cl)c2)CC[C@@]23CCCN2C(=O)CCC[C@@H]13 the results were ssDAF-12 act -2.1, hcDAF12 agonist -3.8 and hgDAF12 agonist 1.6.
CCN(CC)CCCNC(=S)N(CCO)Cc1cc2cc3c(cc2[nH]c1=O)OCCO3 was read as DAX1 inh-1 0.2, DAX1 inh-2 0.0, ssDAF-12 act -1.4, hcDAF12 agonist -1.1, hgDAF12 agonist -0.5 and GAA850 FXN act 1.3.
For CN(C(=O)CSc1nnc(-c2cccs2)n1N)c1ccccc1 the results were DAX1 inh-1 0.0, DAX1 inh-2 0.2, ssDAF-12 act -1.0, hcDAF12 agonist 0.4, hgDAF12 agonist -0.9 and GAA850 FXN act 0.9.
`COc1ccc(CN2C(=O)[C@]3(NCCc4c3[nH]c3ccc(OC)cc43)c3cc(F)ccc32)cc1` gave DAX1 inh-1 -0.8, ssDAF-12 act -0.5, hcDAF12 agonist -2.6 and hgDAF12 agonist -1.4.
`O=C(NCCc1ccccc1)c1noc2c1CCCCC2` gave DAX1 inh-1 4.3*, DAX1 inh-2 2.7, ssDAF-12 act -0.5, hcDAF12 agonist 2.2, hgDAF12 agonist 12.1* and GAA850 FXN act 3.3.
